# Measured values: the supplement of paper PMC12297408
# Where “and” joins values, the source holds several entries; their conditions need not be identical. Equal values may be shown once. Unmarked numbers belong to inactive results.
# Tested on: Plasmodium falciparum NF54/iGP1_RE9H ulg8 stage V gametocytes
# Assay: gametocyte viability (luciferase signal relative to DMSO control) (% of DMSO control); higher = less gametocytocidal activity, active = 50 or less
# Details: exposure time: 72 h
# How it was run: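 Stage V gametocytes of the NF54/iGP1_RE9Hulg8 line (day 12; ~2.5% gametocytemia, 3% hematocrit), in medium containing 0.5% Albumax II, were dispensed into 96-well plates with compounds spotted in nanolitre volumes from 10 mM DMSO stocks, for final concentrations of 10 µM or 1 µM in a single well each. After 72 h at 37 °C, 90 µl from each well was combined with 10 µl D-luciferin (30 mg/ml), and luminescence was measured on an IVIS Lumina II. Viability was expressed against the mean of the DMSO vehicle wells on the same plate.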
Structure (SMILES),gametocyte viability (concentration: 1 µM),gametocyte viability (concentration: 10 µM)
COc1cc2ncc(-c3ccccc3)nc2cc1OC,99.5,91.9
Cn1cc(C2=C(c3ccc(Cl)cc3Cl)C(=O)NC2=O)c2ccccc21,97.8,112
CO[C@H]1C[C@@H]2CC[C@@H](C)[C@@](O)(O2)C(=O)C(=O)N2CCCC[C@H]2C(=O)O[C@H]([C@H](C)C[C@@H]2CC[C@@H](OP(C)(C)=O)[C@H](OC)C2)CC(=O)[C@H](C)/C=C(\C)[C@@H](O)[C@@H](OC)C(=O)[C@H](C)C[C@H](C)/C=C/C=C/C=C/1C [Deforolimus (Ridaforolimus)],90.2,86.2
CNC(=O)Nc1ccc(-c2nc(N3CC4CCC(C3)O4)c3cnn(C4CCC5(CC4)OCCO5)c3n2)cc1,103,108
OCCn1cc(-c2ccc3c(c2)CC/C3=N\O)c(-c2ccncc2)n1,88.7,99.6
Nc1nc(N)c2nc(-c3cccc(O)c3)c(-c3cccc(O)c3)nc2n1,110,109
Cn1c(=O)c(F)c(Nc2ccc(I)cc2F)c2c(=O)n(C[C@@H](O)CO)cnc21,108,114
CNC(=O)CN1CCC(Oc2cc3c(Nc4cccc(Cl)c4F)ncnc3cc2OC)CC1,103,106
Cc1ccc(C(=O)Nc2cccc(C(F)(F)F)c2)cc1Nc1nc(-c2cccnc2)nc2c1cnn2C,100,98.7
O=C1C(c2c(O)[nH]c3ccccc23)=Nc2ccccc21 [Indirubin],104 and 100,113 and 97.3
Cc1ccc(NC(=O)c2ccc(CN3CCN(C)CC3)cc2)cc1Nc1nc(-c2cccnc2)cs1 [Masitinib (AB1010)],104,80.3
O=c1c(-c2ccc(O)cc2)coc2cc(O)ccc12 [Daidzein],116,109
CC(C)(C)Cn1c(N)nc2ccc(-c3[nH]c(C(C)(C)C)nc3-c3ccc(F)cc3)nc21,97.8,105
COc1cc2c(Oc3ccc4[nH]c(C)cc4c3F)ncnc2cc1OCCCN1CCCC1 [Cediranib (AZD2171)],88.6,90.7
C#Cc1cccc(Nc2ncnc3cc(OC)c(OC)cc23)c1,103,96.4
COc1cc(OC)c(/C=C/S(=O)(=O)Cc2ccc(OC)c(NCC(=O)O)c2)c(OC)c1,93.4,101
CC1(C)CNc2cc(NC(=O)c3cccnc3NCc3ccncc3)ccc21 [Motesanib Diphosphate],97,97.4
NC(=O)Nc1cc(-c2cccc(F)c2)sc1C(=O)N[C@H]1CCCNC1,116,92.3
CCCCCCCCCCCCC/C=C/[C@@H](O)[C@@H](N)CO [D-erythro-Sphingosine],113,119
Cc1cc(Nc2cc(N3CCN(C)CC3)nc(/C=C/c3ccccc3)n2)n[nH]1,90.7,71.4
C[S+]([O-])c1ccc(-c2nc(-c3ccc(F)cc3)c(-c3ccncc3)[nH]2)cc1 (stereo unspecified),97.2 and 103,109 and 105
Cc1cc(Nc2nc(N[C@@H](C)c3ncc(F)cn3)ncc2Cl)[nH]n1,97.5,95.5
C[C@@H]1CN(CC(=O)Nc2ccc3c(c2)Cc2cccc(-c4cc(=O)cc(N5CCOCC5)o4)c2S3)C[C@H](C)O1,86,68
O=c1c(O)c(-c2ccc(O)c(O)c2)oc2cc(O)cc(O)c12 [Quercetin·2H2O],102,95.8
Cc1cc(C(=O)NOCCO)c(Nc2ccc(I)cc2F)n(C)c1=O,90.8,92.8
CC(C)c1cnc(NC(=O)Cc2ccccc2)s1,94.5,92
NC1(Cc2ccc(Cl)cc2)CCN(c2ncnc3[nH]ccc23)CC1,114,78.9
C=CC(=O)Nc1cccc(Oc2nc(Nc3ccc(N4CCN(C)CC4)cc3)ncc2Cl)c1,103,72.5
